Tested on: Vero E6 infected with SARS-CoV-2
Test: inhibition of SARS-CoV-2 cytopathic effect; higher = more antiviral protection, active = above 15
Settings: 48 h

Measured: inhibition of SARS-CoV-2 cytopathic effect

c1cc(Nc2cc(C3CC3)n[nH]2)nc(Nc2ccc3[nH]cnc3c2)n1
inactive: 1 nM -2.31% | 8.33 nM -1.82% | 100 nM -0.35% | 833.33 nM -0.79% | 10000 nM 5.62%

O=S(=O)(O)c1ccc2[nH]c(-c3ccccc3)nc2c1 [phenylbenzimidazole-sulfonic-acid]
inactive: 1 nM -0.84% | 8.33 nM 2.98% | 100 nM 1.91% | 833.33 nM 4.9% | 10000 nM -7.89%

CC#C[C@]1(O)CC[C@H]2[C@@H]3CCC4=CC(=O)CCC4=C3[C@@H](c3ccc(N(C)C)cc3)C[C@@]21C [mifepristone]
inactive: 1 nM -1.56% | 8.33 nM 0.62% | 100 nM 3.53% | 833.33 nM -4.55% | 10000 nM 8.14%

CCN[C@H]1CN(CCCOC)S(=O)(=O)c2sc(S(N)(=O)=O)cc21 [brinzolamide]
inactive: 1 nM 0.37% | 8.33 nM -1.59% | 100 nM -2.91% | 833.33 nM -1.67% | 10000 nM -2.11%

COc1ccc(/C=C2\CCCN=C2c2cccnc2)c(OC)c1
inactive: 1 nM -0.63% | 8.33 nM 0.1% | 100 nM 0.18% | 833.33 nM 1.08% | 10000 nM 2.4%

CN1CC(=O)NC1=N [creatinine]
inactive: 1 nM 1.26% | 8.33 nM 1.05% | 100 nM -2.37% | 833.33 nM 1.18% | 10000 nM -1.05%

Cc1cccc(NC(=O)c2ccc(C(F)(F)F)cc2C(=O)O)n1
inactive: 1 nM 0.74% | 8.33 nM 0.28% | 100 nM 1.41% | 833.33 nM 0.88% | 10000 nM 2.54%

CCn1cnc2c(Nc3cccc(Cl)c3)nc(N[C@@H]3CCCC[C@@H]3N)nc21
inactive: 1 nM -1.22% | 8.33 nM 0.37% | 100 nM 2.67% | 833.33 nM 3.13% | 10000 nM -29.1%

CCCN[C@H]1CCc2nc(N)sc2C1 [pramipexole]
inactive: 1 nM -2.43% | 8.33 nM -0.27% | 100 nM -3.37% | 833.33 nM -2.16% | 10000 nM -1.54%

C[C@@H]1NC(=O)[C@@H]2CCCN2C(=O)[C@H](CC(N)=O)NC(=O)[C@@H]2CSSC[C@H](N)C(=O)N[C@H]3CSSC[C@H](NC1=O)C(=O)N[C@@H]([C@@H](C)O)C(=O)NCC(=O)N[C@H](C(=O)N[C@@H](Cc1ccc(O)cc1)C(=O)O)CSSC[C@H](NC(=O)[C@H](Cc1ccc(O)cc1)NC(=O)[C@H](CCC(=O)O)NC3=O)C(=O)N2 [linaclotide]
inactive: 1 nM -2.9% | 8.33 nM 0.88% | 100 nM 1.75% | 833.33 nM 1% | 10000 nM 3.24%

C1CCC(C(CC2CCCCN2)C2CCCCC2)CC1 (stereo not given) [perhexiline]
active: 10000 nM 48.5%
inactive: 1 nM 0.59% | 8.33 nM 4.47% | 100 nM 2.39% | 833.33 nM 0.87%

CCc1ccc2c(-c3cccc(Cl)c3)nc(=O)n(CC)c2n1
inactive: 1 nM -1.8% | 8.33 nM 0.23% | 100 nM 1.37% | 833.33 nM -1.65% | 10000 nM 0.57%

Oc1ccnc2cc(Cl)ccc12 [chloroxoquinoline]
inactive: 1 nM -2.22% | 8.33 nM 0.71% | 100 nM 0.09% | 833.33 nM -0.05% | 10000 nM 1.04%

COC(=O)C1=C(C)NC(C)=C(C(=O)OCCN(C)Cc2ccccc2)C1c1cccc([N+](=O)[O-])c1 (stereo not given) [nicardipine]
inactive: 1 nM 0.9% | 8.33 nM 0.28% | 100 nM 0.23% | 833.33 nM -0.11% | 10000 nM -1.36%

CCNC(=O)c1noc(-c2cc(C(C)C)c(O)cc2O)c1-c1ccc(CN2CCOCC2)cc1
inactive: 1 nM 0.97% | 8.33 nM -0.58% | 100 nM -1.84% | 833.33 nM 0.4% | 10000 nM -4.07%

CCCCCCCCCCCCCCCCCC(=O)OC[C@@H](O)[C@H]1OC[C@H](O)[C@H]1O [sorbitan-monostearate]
inactive: 1 nM 0.02% | 8.33 nM -1.4% | 100 nM 1.63% | 833.33 nM 2.62% | 10000 nM -0.38%

Cc1cc(C(=O)Nc2cc(Oc3ccc4nc(NC(=O)C5CC5)cn4n3)ccc2C)n(C)n1
inactive: 1 nM -0.96% | 8.33 nM -3.26% | 100 nM -4.84% | 833.33 nM -7.63% | 10000 nM -4.87%

CC[C@H]1OC(=O)C[C@@H](O)[C@H](C)[C@@H](O[C@@H]2O[C@H](C)C[C@H](N(C)C)[C@H]2O)[C@@H](CC=O)C[C@@H](C)C(=O)/C=C/[C@]2(C)O[C@H]2[C@@H]1C [rosamicin]
inactive: 1 nM 1.84% | 8.33 nM 0.4% | 100 nM -1.22% | 833.33 nM 2.62% | 10000 nM 9.6%

CN[C@@H]1[C@@H](O)[C@@H](O[C@@H]2[C@@H](O)[C@H](O[C@H]3O[C@H](CN)[C@@H](O)[C@H](O)[C@H]3O)[C@@H](N)C[C@H]2NC(=O)[C@@H](O)CN)OC[C@]1(C)O [isepamicin]
inactive: 1 nM -2.06% | 8.33 nM 1% | 100 nM 3.72% | 833.33 nM -1.29% | 10000 nM -1.06%

C[C@@H]1CCN(C(=O)CC#N)C[C@@H]1N(C)c1ncnc2[nH]ccc12
inactive: 1 nM -0.74% | 8.33 nM 0.22% | 100 nM -0.47% | 833.33 nM -2.11% | 10000 nM -0.5%

N=C1CCCN1Cc1[nH]c(=O)[nH]c(=O)c1Cl [tipiracil]
inactive: 1 nM 2.52% | 8.33 nM 2.02% | 100 nM 0.58% | 833.33 nM -1.37% | 10000 nM 2.84%

Oc1nc(O)c2cn[nH]c2n1 [oxypurinol]
inactive: 1 nM -1.15% | 8.33 nM -1.53% | 100 nM -2.43% | 833.33 nM -2.52% | 10000 nM 1.11%

CC(C)C[C@H](NC(=O)CNC(=O)[C@H](Cc1ccc(O)cc1)NC(=O)[C@H](CO)NC(=O)[C@H](Cc1c[nH]c2ccccc12)NC(=O)[C@H](Cc1cnc[nH]1)NC(=O)[C@@H]1CCC(=O)N1)C(=O)N[C@@H](CCCNC(=N)N)C(=O)N1CCC[C@H]1C(=O)NCC(N)=O [gonadorelin]
inactive: 1 nM -1.95% | 8.33 nM -2.66% | 100 nM 0.47% | 833.33 nM -1.19% | 10000 nM 1.93%

O=C(c1cccc(Cl)c1F)N1CCN(Cc2cccc(Nc3nccs3)n2)CC1
inactive: 1 nM -0.75% | 8.33 nM -9.29% | 100 nM 0.91% | 833.33 nM -4.51% | 10000 nM -1.08%

C[C@]12CC[C@@H]3c4ccc(O)cc4CC[C@H]3[C@@H]1CC[C@@H]2OC(=O)CCC1CCCC1 [estradiol-cypionate]
inactive: 1 nM -1.71% | 8.33 nM -1.36% | 100 nM -3.51% | 833.33 nM 1.21% | 10000 nM 1.69%

COc1ccc(Nc2ccn(-c3ccccc3)n2)cc1
inactive: 1 nM 2.12% | 8.33 nM 1.12% | 100 nM 3.85% | 833.33 nM 3.51% | 10000 nM 4.1%

Cn1cc(-c2ccc(S(=O)(=O)n3ccc(/C=C/C(=O)Nc4ccccc4N)c3)cc2)cn1
inactive: 1 nM -0.95% | 8.33 nM 1.05% | 100 nM -0.51% | 833.33 nM -4.65% | 10000 nM -1.31%

Cc1c(OCC(F)(F)F)ccnc1C[S+]([O-])c1nc2ccccc2[nH]1 (stereo not given) [lansoprazole]
inactive: 1 nM 3.22% | 8.33 nM 0.73% | 100 nM -0.31% | 833.33 nM -1.96% | 10000 nM -1.14%

CN(C)CC(c1ccc(O)cc1)C1(O)CCCCC1 (stereo not given) [desvenlafaxine]
inactive: 1 nM 1.5% | 8.33 nM 3.55% | 100 nM 4.53% | 833.33 nM 1.89% | 10000 nM 0.99%

CC(C)C[C@H](NC(=O)CNC(=O)c1cc(Cl)ccc1Cl)B1OC(=O)C(CC(=O)O)(CC(=O)O)O1 [ixazomib-citrate]
inactive: 1 nM 2.06% | 8.33 nM 1.34%
active: 100 nM 22.3% | 833.33 nM 29% | 10000 nM 20.8%

C#CCN(C)Cc1ccccc1 [pargyline]
inactive: 1 nM 0% | 8.33 nM 0.65% | 100 nM -1.02% | 833.33 nM -1.01% | 10000 nM 2.9%

Cc1ccccc1/N=N/c1ccc(/N=N/c2c(O)ccc3ccccc23)c(C)c1 [sudan-IV]
inactive: 1 nM 8.71% | 8.33 nM -0.01% | 100 nM -4.36% | 833.33 nM -0.99% | 10000 nM -2.29%

CNCCc1ccc(O)c(O)c1 [deoxyepinephrine]
inactive: 1 nM -0.96% | 8.33 nM 2.29% | 100 nM 2.18% | 833.33 nM -0.04% | 10000 nM -0.83%

CC[N+](CC)(CCNC(=O)C(=O)NCC[N+](CC)(CC)Cc1ccccc1Cl)Cc1ccccc1Cl [ambenonium]
inactive: 1 nM 0.39% | 8.33 nM -2.16% | 100 nM -1.45% | 833.33 nM 0.75% | 10000 nM 0.34%

COc1cc(OC)c2c(=O)[nH]c(-c3cc(C)c(OCCO)c(C)c3)nc2c1 [apabetalone]
inactive: 1 nM -0.27% | 8.33 nM 0.93% | 100 nM 2.32% | 833.33 nM -1.57% | 10000 nM -0.84%

COc1ccc(S(=O)(=O)Nc2cccnc2Nc2ccc(O)cc2)cc1
inactive: 1 nM 1.18% | 8.33 nM 4.25% | 100 nM 1.28% | 833.33 nM 0.22% | 10000 nM 1.62%

O=C(O)c1cc2cccc([N+](=O)[O-])c2[nH]1
inactive: 1 nM -1.29% | 8.33 nM 0.14% | 100 nM -0.8% | 833.33 nM 0.27% | 10000 nM 1.27%
